A selection: hits, their analogues and other compounds. The true share with any hit is near 19%.
IL1B secr inh = blocks inflammasome-driven IL-1 beta release; 360,000 tested, 4.7% active; activity change, % at 57.5 µM; AID 743279; THP-1 LPS/ATP IL-1B secretion, AlphaLISA, 16 h; hits give low values; in the data active means activity change below about -50%; inconclusive means mostly about -30% to -49%; further: on the % scale 0 is the no-effect control and ±100 the full control effect
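Secreted IL-1B measured by AlphaLISA bead assay after 16 h compound exposure of THP-1 cells; compounds (final up to 57.5 uM) added 1 h before LPS (250 ng/mL) and ATP (1.25 mM) stimulation; lower signal means less secretion.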
TGFb SMAD3 inh = blocks TGF-b signaling. HepG2 CAGA-GFP TGF-b/SMAD3 reporter, GFP fluorescence, 18 h; TGF-beta stimulated, 500 pg/mL final. 410,000 tested, 1.2% active. AID 588855. Potency, µM (series often up to 46.1 µM), for the others: top-dose activity, negative = inhibition, usual class: inhibitors; further: potency means the concentration at half of the fitted maximal effect; on the % scale 0 is the no-effect control and ±100 the full control effect; nearly all actives have a fitted effect of over 65% in size
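HEPG2 CAGA-GFP, 1000 cells/well; 2 h settle, 37 C; cpd via pin tool; TGF-b 500 pg/mL final; 18 h, 37 C; GFP imaging ex488/em500-530; %Activity normalised to -TGF-b and +DMSO controls; CRC fit, curve class.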
TDP1 block = inhibitors of human tyrosyl-DNA phosphodiesterase TDP1; Q9NUW8; recombinant TDP1, AlphaScreen DNA substrate cleavage; Potency, µM (top dose mostly 130 µM), for the others: at the highest dose activity change, negative = inhibition, most hits filed as inhibitors; 350,000 tested, 0.28% active; AID 485290; further: potency means the concentration at half of the fitted maximal effect; on the % scale 0 is the no-effect control and ±100 the full control effect; nearly all actives have a fitted effect of over 40% in size
Target sequence (Q9NUW8 whole entry, looked up): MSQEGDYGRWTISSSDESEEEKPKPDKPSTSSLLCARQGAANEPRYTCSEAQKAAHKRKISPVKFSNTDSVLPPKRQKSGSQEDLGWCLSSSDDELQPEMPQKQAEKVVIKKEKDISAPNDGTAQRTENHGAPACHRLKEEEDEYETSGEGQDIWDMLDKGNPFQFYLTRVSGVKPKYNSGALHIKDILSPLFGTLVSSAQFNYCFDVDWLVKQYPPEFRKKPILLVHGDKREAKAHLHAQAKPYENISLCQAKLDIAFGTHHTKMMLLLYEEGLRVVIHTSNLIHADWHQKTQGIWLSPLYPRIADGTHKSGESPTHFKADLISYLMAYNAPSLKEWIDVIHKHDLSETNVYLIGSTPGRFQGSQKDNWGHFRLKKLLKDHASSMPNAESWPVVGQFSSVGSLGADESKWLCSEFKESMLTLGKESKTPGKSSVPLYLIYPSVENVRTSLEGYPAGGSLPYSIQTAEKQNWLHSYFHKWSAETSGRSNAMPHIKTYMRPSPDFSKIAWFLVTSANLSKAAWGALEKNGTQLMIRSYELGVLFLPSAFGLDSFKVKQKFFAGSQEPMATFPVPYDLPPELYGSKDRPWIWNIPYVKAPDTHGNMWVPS
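Steps: enzyme plus compound, 15 min RT; add biotin/phosphotyrosine-FITC oligonucleotide (15 nM final), react 5 min; add donor/acceptor beads (10 ug/ml final), 10 min; read AlphaScreen. Tdp1 at 1 nM final.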
HepG2 viability = counter-screen for TGF-b inhibitors: cytotoxicity in HepG2 cells; AID 588856; 410,000 tested, 0.76% active; Potency, µM (highest dose often 46.1 µM), for inactives: top-dose activity change, negative = cytotoxicity, usual class: cytotoxic; HepG2 CAGA-GFP viability, ATP luminescence, 18 h; further: potency means the concentration at half of the fitted maximal effect
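HepG2 CAGA-GFP cells (1000/well, DMEM with 1% FBS) received compound, then TGF-beta at 500 pg/mL final, and were incubated 18 hours at 37 degrees C. Viability was read by CellTiter-Glo luminescence. Media-only wells were set as complete cell-killing and DMSO as no toxicity.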
DT40 TDP1 no CPT = qHTS for Inhibitors of human tyrosyl-DNA phosphodiesterase 1 (TDP1): qHTS in cells in absence of CPT; DT40 Tdp1-/- hTDP1 cells, no CPT, ATP luminescence, 48 h; Potency, µM (top dose mostly 46.2 µM), for the others: top-dose activity change, negative = growth inhibition, actives largely listed as inhibitors; 420,000 tested, 15% active; AID 686978, 2013; further: potency means the concentration at half of the fitted maximal effect; on the % scale 0 is the no-effect control and ±100 the full control effect; nearly all actives have a fitted effect of over 55% in size
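Seeded 400 DT40-hTDP1 cells/well (vehicle DMSO, no 20 nM CPT); pinned compounds; ≥48 hr at 37 °C; CellTiter-Glo luminescence as viability measure.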
TDP1 cell CPT = growth inhibition of DT40 Tdp1-/-;hTDP1 cells with camptothecin (screen for TDP1 inhibitors). chicken DT40 Tdp1-/-;hTDP1 cells + 20 nM CPT, ATP luminescence, 48 h. 420,000 tested, 12% active. Potency, µM (doses to about 46.2 µM), inactives show at the top dose activity change, negative = growth inhibition, actives largely listed as inhibitors; further: potency means the concentration at half of the fitted maximal effect; on the % scale 0 is the no-effect control and ±100 the full control effect; nearly all actives have a fitted effect of over 55% in size
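Chicken DT40 Tdp1-/- cells complemented with human TDP1, 400 cells/well, exposed to compounds plus 20 nM camptothecin for at least 48 h at 37 C; viability read as ATP content by CellTiter-Glo luminescence.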
* = called active by the depositor; u = inconclusive; x = no result shown; ! = not active in a repeat; [ ] = another dose, or the depositor's remark. Unless noted, the call rests on the fitted dose curve; in most records, active means well fitted curve in the direction sought with a large enough effect; inconclusive means small, poorly fitted or top-dose-only effect, or another doubt; inactive means no such curve, though single readings can be large; an effect the other way counts as inactive or inconclusive.

SMILES	IL1B secr inh	TGFb SMAD3 inh	TDP1 block	HepG2 viability	DT40 TDP1 no CPT	TDP1 cell CPT
COc1cccc(CN(C(=O)COc2ccc(Cl)cc2)C2CCS(=O)(=O)C2)c1 (configuration not stated)	15.3	-2.3%	5.0%	-4.7%	u	-25.6%
Nc1c2c(nc3ccc(Br)cc13)N(c1ccccc1)CC2	-21.2	u	x	-47.5%	u	u
COc1cccc(-c2cc(NC=O)c3ncc(-c4cccc(C(=O)N(C)C)c4)n3c2)c1	-12.5	-26.8%	x	-19.0%	u	u
CC(C)(C)c1ccc(S(=O)(=O)NCC(=O)N2CCN(Cc3ccccc3)CC2)cc1	-20.1	-3.8%	4.7%[56.1 µM]	-2.8%	u	u
CC1CCC(=NO)C(=NO)C1 (configuration not stated)	6.4	u	x	-42.2%	-20.0%	0.2%
O=C(C1CCCN(S(=O)(=O)Cc2ccccc2)C1)N1CCC(Cc2ccccc2)CC1 (configuration not stated)	-27.9	5.5%	4.7%	-11.5%	10.3µM*	16.4µM*
CCOc1ccc(CCNC(=O)c2cc(C)nn2-c2ccccc2)cc1	2.8	5.9%	1.3%	14.3%	u	u
COc1ccc(CN(C)C(=O)c2cc(-c3ccc(OC)c(OC)c3)nc3ccccc23)c(OC)c1	-3.2	-14.7%	6.1%	-26.0%	18.4µM*	16.4µM*
N#C/C(=C/c1cn(Cc2ccc(F)cc2)c2ccccc12)C(=O)Nc1cccc(Cl)c1	x	u	-3.1%[12.3 µM]	-31.9%	-28.0%	u
O=C(Cn1c(-c2cccs2)cc2ccccc21)NCCCN1CCN(c2cccc(Cl)c2)CC1	x	12.6µM*	5.0%	-47.1%	16.4µM*	u
C=CCC1(CC=C)CCCN1C(=O)c1cc(COc2ccccc2SC)on1	-1.3	-6.5%	-6.8%	-18.9%	20.6µM*	u
CCN(CCO)CCCC(C)Nc1ccnc2cc(Cl)ccc12 (configuration not stated)	x	x	4.3%	x	4.11µM*!	2.59µM*
Cc1cc(N2CCCC2=O)ccc1S(=O)(=O)Nc1c(C)nn(C)c1C	33.8	0.8%	-7.7%	-1.4%	9.2µM*	u
COc1ccc(NC(=O)Nc2ccc(C)cc2OC(F)F)cc1OC	-11.1	1.0%	2.8%	-5.4%	20.6µM*	u
CCOc1ccccc1CN1CCc2nc(Nc3ccc4c(c3)OCCO4)ncc2C1	x	-3.9%	11.2%	-26.9%	u	u
CC(C)C(=O)Nc1cccc(NC(=S)NC(=O)c2ccc(Cl)cc2)c1	-8.3	-13.6%	0.0%	-15.6%	16.4µM*	u
CCN(CC)CCNc1ccnc2cc(Cl)ccc12	-55.6*	-14.5%	0.0%	-37.5%	-21.8%	-21.0%
CC1C=CC=CC=CC=CC=CC=CC=CC(OC2OC(C)C(O)C(N)C2O)CC2OC(O)(CC(O)CC(O)C(O)CCC(O)CC(O)CC(=O)OC(C)C(C)C1O)CC(O)C2C(=O)O (configuration not stated)	62.7	u	x	0.0%	3.26µM*	4.61µM*
CCn1c(=NC(=O)c2ccco2)sc2cccc(F)c21	12.6	-24.1%	6.5%	-7.8%	u	u
CC1(C)c2ssc(=S)c2-c2ccccc2N1C(=O)c1ccco1	0.0	14.3%	4.8%	-15.7%	u	u
O=C(C1CCC1)N1CCc2cc(S(=O)(=O)Nc3ccc4c(c3)OCCO4)ccc21	u	-13.7%	4.1%	-22.7%	7.31µM*	11.6µM*
O=C(Nc1ccccc1[N+](=O)[O-])OCC=Cc1ccccc1	-54.1*	4.4%	x	-8.2%	u	1.0%
COC(=O)c1c(OCc2ccccn2)cc(=O)n2c1CCN(C(=O)c1n[nH]c3c1CCCC3)CC2	x	x	x	x	-7.2%	0.4%
Cc1cccn2c(Nc3ccc4c(c3)OCCO4)c(-c3ccc(Br)o3)nc12	x	u	4.3%[12.3 µM]	-21.4%	u	u
COc1ccccc1NC(=O)C(=O)NCC1COc2ccccc2O1 (configuration not stated)	-5.1	-27.0%	2.1%	-24.2%	0.562µM*	-7.1%
SMILES	IL1B secr inh	TGFb SMAD3 inh	TDP1 block	HepG2 viability	DT40 TDP1 no CPT	TDP1 cell CPT
Cc1ccc(C(=O)/C=C/c2cn(CN3CCN(C)CC3)c3ccccc23)cc1	-55.0*	u	6.1%	-87.1%	u	-22.2%
O=C(N/N=C/c1ccccc1O)c1ccncc1	110.1	-5.4%	13.6%	-32.9%	3.66µM*	4.61µM*!
CCC1(c2ccccc2)NC(=O)N(CC(=O)Nc2ccc(N3CCOCC3)cc2)C1=O (configuration not stated)	-9.9	0.6%	3.1%	-2.4%	0.3%	-10.1%
O=C(Nc1ccc(Cl)cc1Cl)c1ccc(Br)o1	7.2	-10.7%	6.1%	1.7%	-0.3%	0.1%
CCOC(=O)C(=CNc1ccc(NC2=NCC(C)(C)S2)cc1)C(=O)OCC	u	-14.1%	x	16.9%	9.2µM*	18.4µM*
O=C(NCCO)c1cccc2c1C(=O)c1ccccc1-2	-25.4	1.6%	5.3%	5.0%	u	-25.0%
O=C(CCCCCn1c(=O)c2sccc2n(Cc2ccc(Cl)cc2)c1=O)NCc1ccc2c(c1)OCO2	x	1.7%	0.9%	-22.6%	u	u
Cc1ccc(CCNC(=O)CCCn2nc(C)c3c(C)n(-c4ccc(C)cc4)nc3c2=O)cc1	-3.7	u	-3.7%	4.6%	u	14.6µM*
Fc1ccccc1OCc1nc(-c2ccc(-n3cccc3)cc2)no1	x	-5.6%	0.6%	-28.5%	-0.1%	0.5%
O=C(NCCN1CCCC1)c1ccc2c(c1)N(Cc1ccc(F)cc1)C(=O)c1ccccc1S2=O (configuration not stated)	-24.0	-12.8%	5.3%	-5.7%	u	u
CC(=O)N[C@H]1C(O[C@@H]2O[C@H](C[C@@H](O)[C@H]3O[C@@H](N4CCC(=O)NC4=O)[C@H](O)[C@@H]3O)[C@H](O)[C@H](O)[C@H]2NC(=O)/C=C/CCCCCCCCCCC(C)C)OC(CO)[C@@H](O)[C@@H]1O (some centres not stated)	x	x	12.2%	x	x	x
CO[C@@H]1CN(C)C(=O)c2cc(NC(=O)NC3CCCCC3)ccc2OC[C@@H](C)N(CCc2ccccc2)C[C@@H]1C	-5.5	x	x	x	u	16.4µM*
Cc1cccc(NC(=O)CSc2cc(C)c(C#N)c3nc4ccccc4n23)c1	50.4	u	0.6%	-19.7%	11.6µM*	18.4µM*
O=C(NCc1ccccc1)C(=O)NCC1COc2ccccc2O1 (configuration not stated)	64.1	-2.7%	2.5%	6.0%	2.59µM*	2.91µM*
CCOc1ccc(NC(=O)CSc2ncc3c(n2)-c2ccccc2N(C)S3(=O)=O)cc1	x	0.2%	2.6%	-6.6%	6.4%	0.0%
Cc1ccc(OCC(=O)N/N=C\c2ccc(-c3cccc(C(=O)O)c3)o2)c(C)c1	0.0	u	-2.3%	-23.5%	-19.5%	-9.1%
Cc1ccc2oc(-c3ccc(C)c(NC(=O)c4ccc(C(C)(C)C)cc4)c3)nc2c1	x	-1.9%	1.9%	-21.4%	x	x

Bioassay records from PubChem BioAssay.
